# Only some compounds are listed: those with a hit (about 1.5% of all), similar ones and a draw of the others.
# PrPC TRFRET: inhibitors of human cell surface prion protein PrPC; P04156; TR-FRET read-out; inhibition, % at 13.8 µM; 370,000 tested, 0.43% active; in the data active means inhibition above about 24%; further: 0% = median of the test wells and 100% = reference compound wells
# PriA SSB inh: K. pneumoniae PriA-SSBct interaction inhibition; AID 1272365; 430,000 tested, 0.6% active; AlphaScreen SSBct-PriA binding, biotinylated peptide; inhibition, % at 33 µM; in the data active means inhibition mostly above about 37%, no sharp cut-off; inactive means mostly below about 20%;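 further: plate controls were negative control peptide for no effect and reference peptide for full effect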
# Vc quorum ag: quorum light induction in luxS cqsA deficient V. cholerae; activation, % at 18.7 µM; V. cholerae BH1578 lux reporter, luminescence, 6 h; 350,000 tested, 0.16% active; in the data active means activation mostly above about 9.7%, no sharp cut-off
# TcdB inh: TcdB glycohydrolase inhibition | P18177 | TcdB glycohydrolase enzymatic assay, plate reader | inhibition, % at 9.99 µM | 350,000 tested, 0.24% active; in the data active means inhibition above about 10%
# Target sequence (P18177 whole entry, looked up): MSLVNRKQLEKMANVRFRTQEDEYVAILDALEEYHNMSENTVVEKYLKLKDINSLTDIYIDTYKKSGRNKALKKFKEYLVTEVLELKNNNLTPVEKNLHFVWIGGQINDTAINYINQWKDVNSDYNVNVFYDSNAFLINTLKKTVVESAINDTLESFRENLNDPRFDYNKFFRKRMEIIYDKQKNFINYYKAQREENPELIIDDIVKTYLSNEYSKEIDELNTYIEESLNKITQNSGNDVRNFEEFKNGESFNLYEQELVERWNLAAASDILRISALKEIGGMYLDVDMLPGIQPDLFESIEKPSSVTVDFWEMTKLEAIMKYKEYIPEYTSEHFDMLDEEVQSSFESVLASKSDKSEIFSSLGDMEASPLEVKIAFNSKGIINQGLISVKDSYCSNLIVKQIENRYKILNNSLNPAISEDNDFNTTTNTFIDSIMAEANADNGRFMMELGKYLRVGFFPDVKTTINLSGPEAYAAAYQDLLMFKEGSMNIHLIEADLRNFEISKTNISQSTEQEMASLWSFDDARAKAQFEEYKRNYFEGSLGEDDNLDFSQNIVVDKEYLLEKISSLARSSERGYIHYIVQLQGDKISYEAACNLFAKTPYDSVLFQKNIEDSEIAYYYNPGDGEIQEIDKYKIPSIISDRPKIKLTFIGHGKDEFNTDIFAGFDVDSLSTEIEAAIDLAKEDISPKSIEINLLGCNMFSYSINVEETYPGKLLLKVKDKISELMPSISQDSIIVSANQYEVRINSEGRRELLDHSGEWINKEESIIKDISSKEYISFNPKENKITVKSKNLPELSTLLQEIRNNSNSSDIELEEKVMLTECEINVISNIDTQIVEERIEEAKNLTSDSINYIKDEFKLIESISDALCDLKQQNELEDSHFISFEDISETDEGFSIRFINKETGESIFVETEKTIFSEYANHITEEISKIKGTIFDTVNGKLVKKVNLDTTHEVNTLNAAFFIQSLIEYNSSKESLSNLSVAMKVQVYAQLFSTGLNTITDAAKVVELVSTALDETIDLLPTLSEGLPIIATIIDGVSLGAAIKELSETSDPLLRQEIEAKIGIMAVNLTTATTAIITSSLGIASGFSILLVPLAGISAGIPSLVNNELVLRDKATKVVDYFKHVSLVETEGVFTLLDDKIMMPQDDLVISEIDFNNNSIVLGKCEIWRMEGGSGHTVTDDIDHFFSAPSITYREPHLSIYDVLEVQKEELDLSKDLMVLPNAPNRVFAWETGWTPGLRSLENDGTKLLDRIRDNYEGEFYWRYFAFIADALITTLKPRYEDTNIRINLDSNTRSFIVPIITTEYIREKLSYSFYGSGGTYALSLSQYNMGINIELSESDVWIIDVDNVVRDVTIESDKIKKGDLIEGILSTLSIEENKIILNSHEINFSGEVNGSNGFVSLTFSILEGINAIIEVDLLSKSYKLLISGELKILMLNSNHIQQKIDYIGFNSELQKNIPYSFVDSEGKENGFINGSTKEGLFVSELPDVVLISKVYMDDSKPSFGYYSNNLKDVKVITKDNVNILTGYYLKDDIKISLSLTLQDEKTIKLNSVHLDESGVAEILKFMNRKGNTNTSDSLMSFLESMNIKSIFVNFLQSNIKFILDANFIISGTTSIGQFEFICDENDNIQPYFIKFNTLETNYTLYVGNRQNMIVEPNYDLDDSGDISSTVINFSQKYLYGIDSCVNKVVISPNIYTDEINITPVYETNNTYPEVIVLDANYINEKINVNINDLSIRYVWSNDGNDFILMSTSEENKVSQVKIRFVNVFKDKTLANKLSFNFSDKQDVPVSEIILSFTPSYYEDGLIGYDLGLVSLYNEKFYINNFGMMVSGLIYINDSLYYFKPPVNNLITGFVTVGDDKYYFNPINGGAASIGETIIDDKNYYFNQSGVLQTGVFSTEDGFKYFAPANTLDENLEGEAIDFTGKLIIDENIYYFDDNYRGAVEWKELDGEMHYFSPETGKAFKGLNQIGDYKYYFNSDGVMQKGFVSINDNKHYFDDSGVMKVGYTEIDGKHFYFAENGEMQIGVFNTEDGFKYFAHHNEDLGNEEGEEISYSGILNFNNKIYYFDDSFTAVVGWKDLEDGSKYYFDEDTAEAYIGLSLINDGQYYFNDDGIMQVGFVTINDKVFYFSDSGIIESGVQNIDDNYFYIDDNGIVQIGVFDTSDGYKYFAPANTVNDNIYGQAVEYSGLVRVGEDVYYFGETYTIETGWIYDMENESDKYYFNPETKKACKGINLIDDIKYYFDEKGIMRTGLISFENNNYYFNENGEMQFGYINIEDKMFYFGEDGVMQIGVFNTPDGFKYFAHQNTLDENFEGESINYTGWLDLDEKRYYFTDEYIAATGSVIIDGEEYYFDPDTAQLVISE
# CCHFV vOTU inh: CCHFV vOTU protease inhibition; Pep-AMC fluorescence; inhibition, % at 11.5 µM; 370,000 tested, 0.55% active; in the data active means inhibition above about 30%; further: 0% = vehicle wells with enzyme and 100% = no enzyme wells
# DUSP3 inh: inhibitors of human VHR1 phosphatase (DUSP3); recombinant VHR phosphatase, pNPP absorbance; inhibition, % at 13.3 µM; 290,000 tested, 0.52% active; AID 1654; in the data active means inhibition above about 50%
# An asterisk follows results filed as active; i = inactive; . = no result shown; + = active, no number; ! = repeats disagree.
SMILES,PrPC TRFRET,PriA SSB inh,Vc quorum ag,TcdB inh,CCHFV vOTU inh,DUSP3 inh
COc1ccc(OC)c(Nc2nc(CC(=O)NCCC3=CCCCC3)cs2)c1,.,22*,.,.,.,.
CCOC(=O)c1sc2cc([N+](=O)[O-])cc(SCC(=O)OC)c2c1N,-21,15,-1,.,2,-12
CCOc1cc(CNc2ccc3cn[nH]c3c2)ccc1OC,-16,-7,-4,.,59*,23
COc1ccc2c(c1)-c1nc(N)sc1CC2,1,13,-1,7,-6,17
Cc1ccc(C)c2sc(N(CC3CCCO3)C(=O)CCS(=O)(=O)c3ccc(Cl)cc3)nc12 (centres undefined),.,3,.,.,.,.
CC1CCC2C(=O)N(c3ccc(NC4CCN(Cc5ccccc5)CC4)c([N+](=O)[O-])c3)C(=O)C2C1 (centres undefined),-21,43*,0,2,8,23
CC1(C)C(C(=O)N2CCN(C(=O)c3ccccc3)CC2)C1(C)C,-4,1,i,0,0,58*
CC(NC(=S)Nc1ccc([N+](=O)[O-])cc1)C(c1cccs1)N1CCOCC1 (centres undefined),.,29,.,.,.,.
O=C(Nc1nc(-c2ccccn2)cs1)c1cc(-c2ccco2)[nH]n1,.,66*,.,.,.,.
O=C(Nc1nc(-c2ccccn2)cs1)c1ccncc1,.,157*,.,.,.,.
COc1ccc(OC)c(NC(=O)CSc2nccn2-c2ccc(F)cc2)c1,.,54*,.,.,.,.
CC(C)c1cc(CN2CCN(Cc3ccc(F)c(F)c3)C(CCO)C2)[nH]n1 (centres undefined),-5,2,i,10*,10,-3
Cc1ccc(-c2ccc(=O)n(CCCNC(=O)c3cccs3)n2)cc1,.,-14,.,.,.,.
CCOC(=O)[C@@H]1[C@H]2COc3ccc(Br)cc3[C@@H]2N2C(=O)N(c3ccc(Br)cc3)C(=O)[C@]12C,4,-3,0,14*!,-1,13
Cc1ccc2oc(C(=O)Nc3cccc(Cl)c3C)cc2n1,.,7,.,.,.,.
Cc1nn(C)c(C)c1S(=O)(=O)N(CC(=O)NCCCN1CCC(C)CC1)c1ccc(C(C)C)cc1,-4,-23,0,3,15,56*
COC(C)(CNC(=O)c1ccc2nsnc2c1)c1cccc(Cl)c1 (centres undefined),.,6,.,.,.,.
ClC1(Cl)CC1CSc1cccc2cccnc12 (centres undefined),.,128*,.,.,.,.
CCCN1CCCc2cc(CCNC(=O)c3cccc(OC)c3OC)ccc21,.,24,.,.,.,.
COc1ccccc1-n1c(C)cc(SC)c(C(C)=O)c1=S,-9,-12,0,.,16,52*
COC(CNC(=O)c1ccc(OC(F)(F)F)cc1)c1ccccc1Cl (centres undefined),.,-22,.,.,.,.
Cc1nn(C)c(C)c1S(=O)(=O)N(CC(=O)NCCN1CCOCC1)c1ccc(C(C)C)cc1,-6,-11,0,0,7,30
CCCN(CCC)S(=O)(=O)c1ccc(C(=O)NCc2n[nH]c(=S)n2-c2ccc(Cl)c(Cl)c2)cc1,-7,45*!,0,2,16,2
CC(=O)Nc1cc2c3c(c1)CCN3C(=O)CC2,0,-2,0,-1,-2,56*
COc1cccc(Nc2c(Nc3cccc(OC)c3)c(=O)c2=O)c1,8,-8,-1,1,6,59*
SMILES,PrPC TRFRET,PriA SSB inh,Vc quorum ag,TcdB inh,CCHFV vOTU inh,DUSP3 inh
CCOc1ccc(N=c2cc(-c3ccc(OC)cc3)oc3ccccc23)cc1,-5,39*,2,0,-16,-8
CC(CCc1ccccc1)=NNC(=O)CCc1ccccc1,.,2,.,.,.,.
CCCN(CCC)c1ccc(C(=S)N2CCNCC2)cc1,.,36*,.,.,.,.
O=C(NCC(=O)N1CCN(Cc2ccccc2)CC1)c1ccc(Br)cc1,-7,-8,-1,-3,-7,12
Cn1nc(C2CCN(S(=O)(=O)c3ccc(Br)s3)CC2)n(C2CC2)c1=O,.,0,.,.,.,.
NNc1nc(-c2ccccn2)nc2c1CCC2,.,165*,.,.,.,.
O=C(N/N=C/c1cccc2cccnc12)c1ccccc1Br,.,+,.,.,.,.
CS(=O)(=O)N1CCN(C(=O)N2CCCC[C@H](c3ccc(F)cc3)C2)C1=O,.,-3,.,.,.,.
CCOc1cccc2sc(N(Cc3cccnc3)C(=O)COc3ccccc3F)nc12,.,3,.,.,.,.
CCOC(=O)c1c(C)[nH]c(C2=NNC(=Nc3ccccc3OC)SC2)c1C,-3,54*,0,2,-7,16
CC1CCc2c(sc3c2C(=O)NC(c2ccccn2)N3)C1 (centres undefined),.,67*,.,.,.,.
